Experimental findings from PubChem BioAssay (Tox21) are described below.

SMILES strings stand for the structures. Several values for one entry are separate records, joined by “and”; a condition that tells them apart may be missing. Identical values can stand only once. Results filed as inconclusive are left out. A call without a number means that no potency is given here. Some compounds were tested as several samples or in several runs, with calls that do not always agree. Activity calls are given as the source filed them. Calls follow the shape of the dose curve; as a rule, active = well fitted activation curve with a large enough effect in the repeat runs; inconclusive = weak or mixed curves; inactive = flat fitted curve, though single readings scatter.
Potency is read from the fitted curve at half-maximal effect.

The nature of this test: A CellTox Green Cytotoxicity Assay to monitor cytotoxicity in HepG2 cells - 16 hour (AID 1224876). Also: nearly all actives have a fitted effect of over 45% in size. Conditions: CellTox Green fluorescence; series mostly up to 76.8 µM. The method in brief:
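Nonlytic assay: viable cells exclude the dye, so fluorescence scales with cell death. HepG2 at 600 cells/well, compounds added after 5 h, signal read across 40 h.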
Take `CC1=CCC(C(C)(C)O)CC1` (centres undefined): the Potency entry was “inactive and 19.5 µM (active)”. In the case of `Nc1ncn([C@@H]2O[C@H](CO)[C@@H](O)[C@H]2O)c(=O)n1` it was “inactive”; in that of `CCOC(=O)C(C#N)=C(c1ccccc1)c1ccccc1`, “inactive”. In the case of `CCC(C)(O)CCCC(C)C` (centres undefined), the Potency result is “inactive”. In the case of `CCCCNS(=O)(=O)c1ccccc1` it was “inactive”; in that of `CC(C)CC(C)(O)C#CC(C)(O)CC(C)C` (centres undefined), “inactive”; in that of `c1ccc2c(c1)c1cccc3ccc4cccc2c4c31`, “inactive”. Regarding `O=C(/C=C/c1ccccc1)OCc1ccccc1`, the Potency entry is “inactive”. Consider `CC(C)(C)NC(=O)[C@H]1CC[C@H]2[C@@H]3CC[C@H]4NC(=O)C=C[C@]4(C)[C@H]3CC[C@]12C`, for which the Potency entry was “inactive”. To `CCCc1c(OCCCCc2nn[nH]n2)ccc(C(C)=O)c1O` belongs “inactive”; to `CCCCCCCCCCCO`, “inactive”.

On to `COc1ccc(OC)c(C(O)CNC(=O)CN)c1` (centres undefined), for which the Potency entry was “inactive”. In the case of `COC(=O)Nc1nc2ccc(S(=O)c3ccccc3)cc2[nH]1` (centres undefined) it was “inactive”. In the case of `Cc1ncc[nH]1` it was “inactive”; in that of `Cc1ccc(C(=O)c2cc(O)c(O)c([N+](=O)[O-])c2)cc1`, “inactive”.

With `CN1C(C(=O)Nc2ccccn2)=C(O)c2ccccc2S1(=O)=O`, the Potency result is “inactive”. For the compound `Cc1c(OCC(F)(F)F)ccnc1CS(=O)c1nc2ccccc2[nH]1` (centres undefined), the Potency result is “inactive”. To `Nc1ccc(Nc2ccccc2)cc1` belongs “inactive”; to `COc1cc([C@@H]2c3cc4c(cc3[C@H](O)[C@H]3COC(=O)[C@H]23)OCO4)cc(OC)c1OC`, “inactive”; to `CC(C)OC=O`, “inactive”. Consider `OC(CCl)CCl`, for which the Potency entry was “inactive”.

Consider `CC(C)OB(OC(C)C)OC(C)C`, for which the Potency entry is “inactive”.

Regarding `C[Si](C)(C)O[Si](C)(C)C`, the Potency result is “inactive”. For the compound `c1cc(-c2ccncc2)ccn1`, the Potency entry is “inactive”. To `NNc1ccc(C(=O)O)cc1` belongs “inactive”. In the case of `O=C(OCc1ccccc1)c1ccccc1O` it was “inactive”. Turning to `NC=O`, the Potency result is “inactive”. In the case of `Cc1cc2nc3c(=O)[nH]c(=O)nc-3n(C[C@H](O)[C@H](O)[C@H](O)CO)c2cc1C` it was 43.2 µM (active) and 40.5 µM (active) and 11.7 µM (active); in that of `Nc1ncnc2nc[nH]c12`, “inactive”; in that of `CC(CCC(=O)O)(c1ccc(O)cc1)c1ccc(O)cc1`, “inactive”. To `C=C(C)C1CC=C(C)CC1` (centres undefined) belongs “inactive”; to `Cc1[nH]c(=O)c(C#N)cc1-c1ccncc1`, “inactive”.

Take `O=C(c1ccccc1)c1ccc(O)cc1O`: the Potency result was “inactive”.

With `CCCCCCCCCC(=O)OC`, the Potency entry was “inactive”. In the case of `Cc1cccc(C(=O)O)c1` it was “inactive”; in that of `c1ccc(Nc2ccccc2)cc1`, “inactive”.

For the compound `CCCC(=O)O`, the Potency entry is “inactive”. In the case of `O=[N+]([O-])c1ccc2c(c1)Cc1ccccc1-2` it was “inactive”; in that of `OCCO`, “inactive”.
